{"source": "PubChem BioAssay (Tox21)", "note": "Calls of active or inactive are those of the source. Where a call stands in place of a potency, no number is given. Calls come from the whole dose curve; as a rule, active = well fitted activation curve with a large enough effect in the signal ratio in the repeat runs (not every such curve was filed as active); inconclusive = weak or mixed curves, or effect the other way; inactive = no such curve, though single readings can be large or run the other way; the % refers to the signal ratio. Potency is the fitted concentration of half-maximal effect."}
{"target": "Glucocorticoid receptor (Homo sapiens) (UniProt P04150)", "sequence (P04150 whole entry, looked up)": "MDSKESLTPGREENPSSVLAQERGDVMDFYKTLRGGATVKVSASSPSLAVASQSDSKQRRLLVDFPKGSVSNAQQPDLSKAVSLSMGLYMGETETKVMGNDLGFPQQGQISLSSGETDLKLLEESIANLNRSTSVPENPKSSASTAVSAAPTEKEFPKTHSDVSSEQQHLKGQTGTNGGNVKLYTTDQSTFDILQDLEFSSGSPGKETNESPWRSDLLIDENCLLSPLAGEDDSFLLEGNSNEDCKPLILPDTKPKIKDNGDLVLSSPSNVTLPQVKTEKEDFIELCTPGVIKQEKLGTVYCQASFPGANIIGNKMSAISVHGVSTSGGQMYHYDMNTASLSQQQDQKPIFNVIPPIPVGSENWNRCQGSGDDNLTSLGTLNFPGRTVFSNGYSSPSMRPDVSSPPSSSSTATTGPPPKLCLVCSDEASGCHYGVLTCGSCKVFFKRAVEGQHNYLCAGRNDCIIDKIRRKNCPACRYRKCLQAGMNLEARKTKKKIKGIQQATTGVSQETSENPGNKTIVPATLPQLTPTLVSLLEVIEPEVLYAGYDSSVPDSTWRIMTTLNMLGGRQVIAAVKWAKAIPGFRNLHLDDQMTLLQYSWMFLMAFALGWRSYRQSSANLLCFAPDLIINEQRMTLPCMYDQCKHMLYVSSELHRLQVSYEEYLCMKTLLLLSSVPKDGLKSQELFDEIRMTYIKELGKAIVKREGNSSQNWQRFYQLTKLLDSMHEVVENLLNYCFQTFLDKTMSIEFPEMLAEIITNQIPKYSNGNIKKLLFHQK", "experiment": "qHTS assay to identify small molecule agonists of the glucocorticoid receptor (GR) signaling pathway (AID 720691)", "conditions": "GR-bla HeLa, beta-lactamase reporter ratio, 18 h; series mostly up to 62.4 µM", "description": "U.S. Tox21 Program National Center for Advancing Translational Sciences [NCATS] NIH Chemical Genomics Center [NCGC] U.S. Environmental Protection Agency [EPA] National Institutes of Environmental Health Sciences [NIEHS] National Toxicology Program [NTP] U.S. Food and Drug Administration [FDA] Tox21 Assay Overview: The Glucocorticoid receptor (GR) is one of the members of the nuclear receptor family of ligand-dependent transcription factors. GR plays a critical role in carbohydrate, protein and lipid metabolisms and programmed cell death. CellSensor GR-bla HeLa cell line (Invitrogen) contains a beta-lactamase reporter gene under the control of the glucocorticoid response element stably integrated into HeLa cells, a cervical cancer cell line that expresses glucocorticoid receptor. The activation of the reporter gene under culture conditions can be detected by fluorescence intensity. This cell line has been used to screen the Tox21 10K compound library and to identify the compounds that activate the GR signaling.\nTox21 Assay Protocol Summary: The GR-bla HeLa cells were dispensed at 1500 cells/6 ul/well in 1536-well black wall/clear bottom plates using a Multidrop Combi (ThermoFisher Scientific, Waltham, MA) dispenser. After the assay plates were incubated at a 37 C/5% CO2 incubator for 4 hours, 23 nL of compounds dissolved in DMSO, positive controls or DMSO only was transferred to the assay plate by a pintool station (Kalypsys, San Diego, CA). The plates were incubated at 37 C for 18 hours. After 1 uL of LiveBLAzerTM B/G FRET substrate was added using a Flying Reagent Dispenser (Aurora Discovery, San Diego, CA), the plates were incubated at room temperature for 2 hours, and fluorescence intensity was measured by an Envision plate reader (PerkinElmer, Shelton, CT)."}
{"smiles": "COC(=O)c1ccc(OC)cc1", "Potency": "inactive"}
{"smiles": "OCCN(CCO)CCN(CCO)CCO", "Potency": "inactive"}
{"smiles": "CCOC(=O)C1CC(=O)C(=C(O)C2CC2)C(=O)C1", "note": "(stereo not given)", "Potency": "inactive"}
{"smiles": "O=C(C(Cl)Cl)N1CCOC12CCCCC2", "Potency": "inactive"}
{"smiles": "CC(C)C(=O)OCC(C)(C)C(O)C(C)C", "note": "(stereo not given)", "Potency": "inactive"}
{"smiles": "C1CSCCS1", "Potency": "inactive"}
{"smiles": "C[C@]12CCC(=O)C=C1CC[C@@H]1[C@@H]2CC[C@@]2(C)[C@H]1CC[C@]2(O)C(=O)CO", "Potency": "12 µM (active)"}
{"smiles": "C[C@]12C(=O)OC(=O)[C@H]1[C@H]1C=C[C@@H]2C1", "Potency": "inactive"}
{"smiles": "Cc1c(-c2ccccc2)oc2c(C(=O)OCCN3CCCCC3)cccc2c1=O", "Potency": "inactive"}
{"smiles": "O=c1[nH]c(=O)n([C@H]2C[C@H](O)[C@@H](CO)O2)cc1C(F)(F)F", "Potency": "inactive"}
{"smiles": "NCCC(O)(P(=O)(O)O)P(=O)(O)O", "Potency": "inactive"}
{"smiles": "CCCC1CCC(=O)O1", "note": "(stereo not given)", "Potency": "inactive"}
{"smiles": "NCCCN1CCN(CCCN)CC1", "Potency": "inactive"}
{"smiles": "CN1CCN(C2=Nc3cc(F)ccc3Cc3ccccc32)CC1", "Potency": "inactive"}
{"smiles": "Oc1ccccc1F", "Potency": "inactive"}
{"smiles": "CCCNC(C)C(=O)Nc1c(C)csc1C(=O)OC", "note": "(stereo not given)", "Potency": "inactive"}
{"smiles": "Cc1nc(-c2ccccn2)ncc1C(=O)Nn1cc(C)c2cc(F)ccc21", "Potency": "inactive"}
{"smiles": "CCNCCO", "Potency": "inactive"}
{"smiles": "CC1=C(O)C(=O)OC1C", "note": "(stereo not given)", "Potency": "inactive"}
{"smiles": "CCCCC(=O)O[C@]1(C(=O)CO)[C@H](C)C[C@H]2[C@@H]3CCC4=CC(=O)C=C[C@]4(C)[C@@]3(F)[C@@H](O)C[C@@]21C", "Potency": "0.0043 µM [inconclusive] (active)"}
{"smiles": "CCCCNC(=S)NCCCC", "Potency": "inactive"}
{"smiles": "CCN(CC)CCNC(=O)COc1ccc(Cl)cc1", "Potency": "inactive"}
{"smiles": "CCCN(CCC)C(=O)C(CCC(=O)O)NC(=O)c1ccccc1", "note": "(stereo not given)", "Potency": "inactive"}
{"smiles": "O=C1CCCc2ccccc21", "Potency": "inactive"}
{"smiles": "CN(C)C(=O)NC1(c2ccccc2)CCN(CCC[C@]2(c3ccc(Cl)c(Cl)c3)CCCN(C(=O)c3ccccc3)C2)CC1", "Potency": "inactive"}
{"smiles": "COc1ccc2nc(NC(=O)Nc3ccccc3)sc2c1", "Potency": "inactive"}
{"smiles": "CC(C)OC(C)C", "Potency": "inactive"}
{"smiles": "CCCNC(C)(C)COC(=O)c1ccccc1", "Potency": "inactive"}
{"smiles": "COc1cc(N)c(Cl)cc1C(=O)NC1CCN(Cc2ccccc2)CC1", "Potency": "inactive"}
{"smiles": "ClC(Cl)Cl", "Potency": "inactive"}
{"smiles": "O=C(O)CN(CCN(CC(=O)O)CC(=O)O)CCN(CC(=O)O)CC(=O)O", "Potency": "inactive"}
{"smiles": "CCOC(=O)NCCC[Si](OCC)(OCC)OCC", "Potency": "inactive"}
{"smiles": "Cc1cc2nc(N)sc2cc1C", "Potency": "inactive"}
{"smiles": "NC(=O)Cc1cccc(C(=O)c2ccccc2)c1N", "Potency": "inactive"}
{"smiles": "CN1CCN(c2c(F)cc3c(=O)c(C(=O)O)cn4c3c2SCC4)CC1", "Potency": "inactive"}
{"smiles": "O=c1oc2c(O)c(O)cc3c(=O)oc4c(O)c(O)cc1c4c23", "Potency": "inactive"}
{"smiles": "CC(C)C(=O)OC/C=C/c1ccccc1", "Potency": "inactive"}
{"smiles": "Cn1cnc2c(F)c(Nc3ccc(Br)cc3Cl)c(C(=O)NOCCO)cc21", "Potency": "inactive"}
{"smiles": "COc1ccc(Nc2ccc(OC)cc2)cc1", "Potency": "inactive"}
{"smiles": "CC(=O)Nc1ccc(C)c(Cl)c1", "Potency": "inactive"}
